Assay outcomes deposited in PubChem BioAssay by National Center for Advancing Translational Sciences (NCATS).
Most compounds without a hit are left out; they make up all but 21% or so of the library.
TDP1 cell CPT: DT40-hTDP1 cell growth loss with CPT; chicken DT40 Tdp1-/-;hTDP1 cells + 20 nM CPT, ATP luminescence, 48 h; Potency, µM (highest dose often 46.2 µM), inactives show top-dose activity change, negative = growth inhibition, most hits filed as inhibitors; AID 686979; 12% of 420,000 active; further: potency means the concentration at half of the fitted maximal effect; nearly all actives have a fitted effect of over 55% in size
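Cell growth measured by CellTiter-Glo luminescence after a minimum 48 h, 37 C compound exposure with 20 nM CPT in Tdp1-knockout DT40 cells stably expressing hTDP1, seeded 400/well; qHTS titration format.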
IL1B secr inh: inflammasome signaling inhibition, IL-1 beta readout; THP-1 LPS/ATP IL-1B secretion, AlphaLISA, 16 h; hits give low values; activity change, % at 57.5 µM; 4.7% of 360,000 active; in the data active means activity change below about -50%; inconclusive means mostly about -30% to -49%
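THP-1 cells pretreated 1 hr with compounds (up to 57.5 uM final), then stimulated with LPS (250 ng/mL final) plus ATP (1.25 mM final); secreted IL-1B measured by AlphaLISA after 16 hr, decreased signal indicating inhibition.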
VP16 counter: counter-screen for ROR gamma inhibitors: Gal4-VP16 reporter. 3.5% of 310,000 active. AID 2546. Potency, µM (doses to about 53.6 µM), inactives show at the highest dose activity, negative = inhibition, usual class: inhibitors. Drosophila S2 Gal4-VP16 UAS-luciferase, luminescence, 20 h;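 further: Gal4-VP16 expression switched on by copper sulfate through the metallothionein promoter; potency means the concentration at half of the fitted maximal effect; nearly all actives have a fitted effect of over 50% in size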
DT40 TDP1 no CPT: qHTS for Inhibitors of human tyrosyl-DNA phosphodiesterase 1 (TDP1): qHTS in cells in absence of CPT; DT40 Tdp1-/- hTDP1 cells, no CPT, ATP luminescence, 48 h; 15% of 420,000 active; AID 686978, 2013; Potency, µM (series often up to 46.2 µM), for the others: at the highest dose activity change, negative = growth inhibition, most hits filed as inhibitors; further: potency means the concentration at half of the fitted maximal effect; nearly all actives have a fitted effect of over 55% in size
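Growth of hTDP1-complemented DT40 Tdp1-knockout cells is measured by ATP luminescence after at least 48 hr compound exposure at 37 °C, with DMSO substituting for the 20 nM CPT used in the parallel screen.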
RORgamma inh: inhibitors of mouse ROR gamma transcriptional activity; 5.4% of 310,000 active; Drosophila S2 Gal4-RORgamma UAS-luciferase reporter, 20 h; P51450; Potency, µM (highest dose often 53.6 µM), without a hit: at the highest dose activity change, negative = inhibition, most hits filed as inhibitors; further: potency means the concentration at half of the fitted maximal effect; nearly all actives have a fitted effect of over 60% in size
Target sequence (P51450 whole entry, looked up, the tested form may be a part): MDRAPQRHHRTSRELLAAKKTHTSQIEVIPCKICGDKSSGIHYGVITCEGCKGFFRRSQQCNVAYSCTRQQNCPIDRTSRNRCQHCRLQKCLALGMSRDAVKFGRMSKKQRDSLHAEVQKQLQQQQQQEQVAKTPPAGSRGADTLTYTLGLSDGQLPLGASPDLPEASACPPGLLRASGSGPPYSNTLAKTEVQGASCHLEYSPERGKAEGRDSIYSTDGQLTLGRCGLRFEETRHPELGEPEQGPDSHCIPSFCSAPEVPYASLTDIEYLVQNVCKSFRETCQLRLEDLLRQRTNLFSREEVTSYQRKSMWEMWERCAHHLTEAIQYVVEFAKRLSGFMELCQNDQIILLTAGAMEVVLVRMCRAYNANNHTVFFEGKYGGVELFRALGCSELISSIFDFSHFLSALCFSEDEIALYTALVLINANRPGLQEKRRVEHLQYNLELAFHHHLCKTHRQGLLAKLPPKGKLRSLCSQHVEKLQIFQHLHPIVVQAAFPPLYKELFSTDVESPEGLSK
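Compounds are pin-transferred onto Drosophila Schneider cells expressing a copper-inducible Gal4–ROR gamma transactivation domain fusion. After 1 hr, copper sulfate is added to 700 uM final; luciferase is read 20 hr later.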
ELG1 repair inh: blocks ELG1-dependent DNA repair in HEK293T cells. HEK293T ELG1-luciferase reporter, luminescence, 16 h; DNA damage induced by 5-fluorouridine. Potency, µM (doses to about 46.1 µM), inactives show at the top dose activity change, negative = inhibition, most hits filed as inhibitors. 2.3% of 330,000 active. AID 504467; further: potency means the concentration at half of the fitted maximal effect; nearly all actives have a fitted effect of over 55% in size
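Overnight (16 hr) co-exposure of 2,000 cells/well to 5-fluorouridine and compound at 37 °C preceded detection. Luciferase was quantified via ONE-Glo luminescence; loss of signal denotes inhibition.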
An asterisk follows results filed as active; ? = inconclusive; . = no result given; [ ] = remark or other dose. Unless noted, the call rests on the fitted dose curve; in most records, active means well fitted curve in the direction sought with a large enough effect; inconclusive means small, poorly fitted or top-dose-only effect, or another doubt; inactive means no such curve, though single readings can be large; an effect the other way counts as inactive or inconclusive. On the % scale 0 is the no-effect control and ±100 the full control effect.

SMILES	TDP1 cell CPT	IL1B secr inh	VP16 counter	DT40 TDP1 no CPT	RORgamma inh	ELG1 repair inh
O=C1[C@@H]2CSC(c3ccc(F)cc3)N2C(=O)N1c1ccc(Cl)cc1 (stereo partly drawn)	3%	.	.	-2%	.	.
COC(=O)c1cccc(C23CC4(C2)[C@H](CN(Cc2cccnc2)[C@@H]4c2ccccc2)C3c2ccc(C(F)(F)F)cc2)c1 (stereo partly drawn)	16µM*	42	1%	16µM*	-28%	?
O=C(C[C@@H]1C/C=C/CC[C@@H](Cc2ccc(F)cc2)C(=O)O[C@H](c2ccccc2)CNC1=O)NCCO	?	24	.	?	.	?
CCNC(=O)C1CCCN(c2nc(C)cc(C)n2)C1 (stereo not drawn)	2%	0	5%	4%	-7%	4%
CC(C)COc1ccc(-c2nn(-c3ccccc3)cc2/C=C2/SC(=S)N(CC(=O)O)C2=O)cc1	?	-8	-18%	9.2µM*	?	6%
CCCOc1ccc(CNC(=O)c2ccc3c(c2)N(Cc2ccccc2)CCS3)cc1	?	.	.	18µM*	.	.
Cc1ccccc1S(=O)(=O)NC(=O)C1(C)CCN1C(=O)C1CCCCC1 (stereo not drawn)	1%	27	.	-3%	.	.
CC1Cc2ccccc2N1C1=CC(=O)CCC1 (stereo not drawn)	7.3µM*	85	-10%	5.8µM*	14%	-2%
O=C(NCc1cccnc1)c1cnn(-c2ncc3c(n2)-c2ccccc2CCC3)c1C1CC1	-16%[9.04 µM]	.	.	?	.	.
CCOC(=O)c1ccc(NC2=CC(=O)C(=O)c3ccccc32)cc1	23µM*	9	?	23µM*	?	-6%
CCc1ccc(NC(=O)Cn2cnc3nc4c(cc3c2=O)CCCC4)cc1	-28%	.	.	?	.	.
CCOC(=O)CNC(=S)N(Cc1ccccc1)Cc1ccccc1F	3%	-56*	25%	?	-2%	?
COCCn1ccc2c(OCC(=O)Nc3cccc(C(F)(F)F)c3)cccc2c1=O	?	.	.	23µM*	.	.
CCOC(=O)N1CCN(C(=O)c2ccc(CNS(=O)(=O)c3ccc(C)cc3)cc2)CC1	-29%	40	-1%	-26%	20%	-23%
CCCCCCOc1ccc(N2C(=O)CC(N3CCN(CCN=CC4C(=O)CC(C)(C)CC4=O)CC3)C2=O)cc1 (stereo not drawn)	?	21	5%	23µM*	3%	-5%
CC(C)[C@@H](OCc1ccccc1)[C@H](C)CO/N=C1/[C@H]2OC2[C@@H](O)[C@H]2[C@H]1CCn1c(=O)n(-c3ccccc3)c(=O)n12 (stereo partly drawn)	.	.	-17%[10 µM]	.	9%[10 µM]	.
Cc1cnc(CNc2ccnc(-c3ccc(C(=O)N(C)C)cc3)n2)cn1	-4%	.	9%	18%	-7%	.
CCOc1ccc(/C=C/C(O)=C2/C(=O)NC3(C)CC2c2ccccc2O3)cc1OC (stereo not drawn)	5.2µM*	-20	?	3.7µM*	-37%	?
COc1cc2c(cc1OC)C(C)N(C(=O)c1sccc1C)CC2 (stereo not drawn)	?	?	1%	-16%	?	-1%
CC(C)CCNC(=O)C1CCC(CNS(=O)(=O)c2cccc3nsnc23)CC1 (stereo not drawn)	?	-1	7%	?	17%	-6%
COC1=C(C(=O)c2ccccc2)C(=O)C2(CC=C(C)C)C[C@H](C(=O)OCC(F)(F)F)C(C)(C)[C@@]1(CC=C(C)C)C2=O (tested in a mixture with another compound)	.	.	-18%	.	3%	.
COc1cc(NS(=O)(=O)c2ccc3[nH]c4c(c3c2)CCCCCC4)cc(OC)c1	?	.	.	12µM*	.	.
COc1ccc(C)cc1S(=O)(=O)N1CCN(c2cccc(Cl)c2)CC1	21µM*	.	.	?	.	.
CC1CCCCN1C(=O)CN1CCC(c2nc3ccc(Cl)cc3[nH]2)CC1 (stereo not drawn)	?	-12	-8%	23µM*	-3%	?
COCCn1c(=O)c(-c2ccc(F)cc2)nc2cnc(Oc3cccc(Cl)c3)nc21	11%	.	4%	-2%	-8%	.
SMILES	TDP1 cell CPT	IL1B secr inh	VP16 counter	DT40 TDP1 no CPT	RORgamma inh	ELG1 repair inh
COc1ccc(OCc2cccc(C(=O)O)c2)cc1	?	1	?	?	1.8µM*	?
Cc1nn(C)c(Cl)c1CN1CCCC(C(=O)Nc2cccc(-n3cccn3)c2)C1 (stereo not drawn)	12µM*	-9	-2%	?	0%	16µM*
FC(F)Sc1ccc(-n2cc(-c3ccccc3)[n+]3c2CCC3)cc1	5.8µM*	0	?	4.1µM*	7%	-11%
CCN(CC(=O)Nc1ccccc1C(F)(F)F)C(=O)c1cccc(N2C(=O)CCC2=O)c1	1%	10	.	-13%	.	0%
Cc1cc(NC(=O)C2(C)CCN2C(C)C)c2ccccc2n1 (stereo not drawn)	?	90	.	21µM*	.	.
CCn1c(SCC(=O)N2CCc3ccccc32)nc2c(c1=O)SC(C)C2 (stereo not drawn)	?	1	8%	-18%	35%	3%
C=CCN(CC=C)S(=O)(=O)c1ccc(NC(=S)NC(=O)/C=C/c2cccc3ccccc23)cc1	?	-15	?	?	2.2µM*	11%
COc1ccc(-c2ccc(-c3cc(=O)oc4c(C(C)C)ccc(C)c34)cc2)cc1	23µM*	41	6%	21µM*	-16%	-12%
COc1ccc(OCC(O)Cn2c(Nc3cccc(C)c3)nc3c2c(=O)n(C)c(=O)n3C)cc1 (stereo not drawn)	?	33	-12%	15µM*	9%	18µM*
